Screening data deposited in PubChem by National Center for Advancing Translational Sciences (NCATS).
Tau FP inhib: inhibitors of human tau fibril formation; P10636; AID 1468; Potency, µM (titrated, usually from 57.7 µM), for the others: top-dose activity, negative = inhibition, hits mostly inhibitors; K18 P301L tau heparin fibrillization, Alexa594 FP, 6 h; hit rate 0.39% among 280,000; active = well fitted curve in the direction sought with a large enough effect; inconclusive = small, poorly fitted or top-dose-only effect, or another doubt; inactive = no such curve, though single readings can be large; an effect the other way counts as inactive or inconclusive; also: nearly all actives have a fitted effect of over 55% in size
Target sequence (P10636 561-689 P618L limits assumed): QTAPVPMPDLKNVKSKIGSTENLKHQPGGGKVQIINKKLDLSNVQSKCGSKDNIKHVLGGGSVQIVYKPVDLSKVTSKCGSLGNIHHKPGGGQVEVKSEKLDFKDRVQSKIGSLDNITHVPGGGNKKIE
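Compound effects on tau fibrillization are measured by Alexa 594 fluorescence polarization (ex 555, em 632 nm). K18 P301L tau is used at 15 uM with 0.24 uM labeled tracer, and 20 uM heparin induces aggregation over 6 hr at 37 C.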
Tau fibril ThT: tau fibrillization inhibition (ThT binding); P10636; AID 1460; Potency, µM (highest dose often 57.4 µM), for the others: at the highest dose activity, negative = inhibition, actives largely listed as inhibitors; recombinant tau K18 P301L, heparin-induced fibrillization, ThT fluorescence; hit rate 2.1% among 270,000; active = well fitted curve in the direction sought with a large enough effect; inconclusive = small, poorly fitted or top-dose-only effect, or another doubt; inactive = no such curve, though single readings can be large; an effect the other way counts as inactive or inconclusive; also: nearly all actives have a fitted effect of over 55% in size
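Heparin-induced fibrillization of the P301L-mutant K18 repeat-domain fragment of human tau was followed by ThT binding in quantitative high-throughput format.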
KDM4E inh: blocks human JMJD2E demethylase activity; JMJD2E catalytic domain, FDH-coupled NADH fluorescence (FDH is formaldehyde dehydrogenase); Potency, µM (top dose mostly 57.1 µM), for inactives: at the top dose activity change, negative = inhibition, usual class: inhibitors; hit rate 1.6% among 230,000; AID 2147;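 also: 0% = wells with enzyme and -100% = buffer wells without enzyme; nearly all actives have a fitted effect of over 50% in size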
HPGD block: HPGD (human) dehydrogenase inhibition. Potency, µM, without a hit: at the top dose activity change, negative = inhibition, hits mostly inhibitors. hit rate 4.3% among 150,000. purified HPGD, NADH fluorescence kinetic, PGE2 substrate. AID 894. P15428
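20 nM HPGD preincubated 15 min at room temperature with compound in 50 mM Tris-HCl pH 8, 0.01% Tween 20. Started with 1 mM NAD+ and 30 uM prostaglandin E2; NADH fluorescence (360/450 nm) read 5 times over 30-s intervals, last minus first.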
ALDH1A1 block: ALDH1A1 (human) enzyme inhibition | Purified ALDH1A1, NADH fluorescence, propionaldehyde substrate | Potency, µM (titrated, usually from 75.3 µM), for the others: at the top dose activity, negative = inhibition, usual class: inhibitors | hit rate 7.3% among 220,000 | AID 1030;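 also: plate controls were no enzyme wells and a reference inhibitor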
Target sequence (P00352 whole entry, looked up): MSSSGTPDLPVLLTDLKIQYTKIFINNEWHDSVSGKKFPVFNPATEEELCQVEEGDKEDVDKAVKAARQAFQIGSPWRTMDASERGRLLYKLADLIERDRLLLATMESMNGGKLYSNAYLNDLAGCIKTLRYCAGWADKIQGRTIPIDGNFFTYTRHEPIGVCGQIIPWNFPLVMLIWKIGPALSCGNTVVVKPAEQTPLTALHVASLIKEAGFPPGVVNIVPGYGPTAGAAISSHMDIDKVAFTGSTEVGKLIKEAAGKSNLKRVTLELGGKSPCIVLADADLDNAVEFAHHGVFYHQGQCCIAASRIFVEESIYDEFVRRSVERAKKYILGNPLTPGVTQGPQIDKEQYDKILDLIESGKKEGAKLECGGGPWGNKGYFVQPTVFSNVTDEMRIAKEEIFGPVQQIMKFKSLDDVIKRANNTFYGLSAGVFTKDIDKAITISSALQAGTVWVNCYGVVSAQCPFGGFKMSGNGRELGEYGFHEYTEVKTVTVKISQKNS
Tau fluor cs: counter-screen for tau fibril formation inhibitors. hit rate 0.93% among 280,000. AID 1463. Potency, µM (top dose mostly 57.7 µM), without a hit: at the top dose activity change, negative = decrease. tau K18 P301L (four-repeat tau fragment) Alexa594 fluorescence, heparin fibrillization; active = well fitted curve in the direction sought with a large enough effect; inconclusive = small, poorly fitted or top-dose-only effect, or another doubt; inactive = no such curve, though single readings can be large; an effect the other way counts as inactive or inconclusive; also: nearly all actives have a fitted effect of over 55% in size
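Human K18 P301L tau (15 uM unlabeled plus 0.24 uM Alexa 594-labeled, final) in 100 mM sodium acetate pH 7 was mixed with compound and 20 uM heparin and incubated 6 hr at 37 C.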
The depositor's hits bear a star; [ ] = remark or other dose. Rows were chosen to be rich in hits. Some 9.9% of all compounds tested hit in one or more screens of this group. Unless noted, calls follow the shape of the dose curve; as a rule, active = well fitted inhibition curve with a large enough effect (not every such curve was filed as active); inconclusive = small, poorly fitted or top-dose-only effect, or another doubt; inactive = no such curve, though single readings can be large or run the other way. Unless noted, % is scaled to controls: 0 for no effect and ±100 for the full control effect; potency is read from the fitted curve at half-maximal effect.

How did Cc1sc2nc(COC(=O)CNC(=O)c3ccc(C(C)(C)C)cc3)[nH]c(=O)c2c1C do in these assays?
Tau FP inhib: 12%; Tau fibril ThT: inconclusive; KDM4E inh: -6%; HPGD block: -20%; ALDH1A1 block: 8.9µM*; Tau fluor cs: -19%

How did Cc1ccc(N2C(S)=C(C#N)C(=O)NC2c2ccco2)cc1 (stereo not given) do in these assays?
Tau FP inhib: inconclusive; Tau fibril ThT: inconclusive; KDM4E inh: -16%; ALDH1A1 block: inconclusive; Tau fluor cs: -14%

How did S=C1SCN(CC2CC2)CN1CC1CC1 do in these assays?
Tau FP inhib: -18%; KDM4E inh: 18%; Tau fluor cs: 3%

Results for N#Cc1cc2c(=O)n3ccccc3nc2n(-c2nnc(SCc3ccccc3Cl)s2)c1=O ?
Tau FP inhib: -14%; Tau fibril ThT: -5%; Tau fluor cs: inconclusive

How did COc1ccc(CCC(=O)Nc2cc(S(C)(=O)=O)ccc2Cl)cc1 do in these assays?
Tau FP inhib: 7%; Tau fibril ThT: -1%; KDM4E inh: -10%; ALDH1A1 block: -5%; Tau fluor cs: 2%

Results for O=C(CCl)N1N=C(c2cccs2)CC1c1ccco1 (stereo not given) ?
Tau FP inhib: 5%; Tau fibril ThT: inconclusive; KDM4E inh: inconclusive; ALDH1A1 block: 0.45µM*; Tau fluor cs: -19%

What do the screens show for `O=C(NCCSc1ccccc1)c1ccccc1`?
Tau FP inhib: 3%; Tau fibril ThT: 1%; KDM4E inh: 5%; HPGD block: -28%; ALDH1A1 block: -2%; Tau fluor cs: 6%

Results for O=S(=O)(c1ccc2nc(Nc3ccc(Br)cc3F)ccc2c1)N1CCCC1 ?
Tau FP inhib: inconclusive; Tau fibril ThT: 3%; Tau fluor cs: -17%

What do the screens show for `O=C(O)C1C2C=CC(O2)C1C(=O)Nc1ccc(S(=O)(=O)Nc2ccccc2)cc1` (stereo not given)?
Tau FP inhib: 4%; Tau fibril ThT: 1%; KDM4E inh: -2%; HPGD block: inconclusive; ALDH1A1 block: 1.1µM*; Tau fluor cs: 8%

How did S=c1[nH]nc(COc2cccc3ccccc23)n1Cc1ccccc1 do in these assays?
Tau FP inhib: -7%; Tau fibril ThT: -7%; KDM4E inh: -7%; Tau fluor cs: -16%

How did COC(CNC(=O)c1ccc2c(c1)ncn2-c1ccc(F)c(F)c1)OC do in these assays?
Tau FP inhib: -14%; Tau fibril ThT: -9%; KDM4E inh: 8%; ALDH1A1 block: 1%; Tau fluor cs: -13%

Results for N=C1/C(=C\c2ccc(SCc3ccccc3)o2)C(=O)N=C2SC=NN12 ?
Tau FP inhib: inconclusive; Tau fibril ThT: 8.9µM*; KDM4E inh: 1%; ALDH1A1 block: 7%; Tau fluor cs: -19%

Results for Cc1cc(-c2ccccc2)nc2c(Br)c(=O)[nH]n12 ?
Tau FP inhib: inconclusive; Tau fibril ThT: 10µM*; KDM4E inh: 3%; ALDH1A1 block: inconclusive; Tau fluor cs: -17%

Results for CSC1=N/C(=C\c2c(F)cccc2Cl)C(=O)S1 ?
Tau FP inhib: -4%; Tau fibril ThT: -4%; KDM4E inh: -5%; HPGD block: 4.5µM*; ALDH1A1 block: -9%; Tau fluor cs: -5%

What do the screens show for `O=C(Cn1c(=O)sc2ccccc21)Nc1ccc(O)cc1`?
Tau FP inhib: -8%; Tau fibril ThT: -7%; KDM4E inh: 0%; ALDH1A1 block: 2%; Tau fluor cs: -11%

What do the screens show for `COc1cc(-c2ccc(N=Nc3ccc4c(S(=O)(=O)O)cc(S(=O)(=O)O)c(N)c4c3O)c(OC)c2)ccc1N=Nc1ccc2c(S(=O)(=O)O)cc(S(=O)(=O)O)c(N)c2c1O`?
Tau FP inhib: 2.8µM*; Tau fibril ThT: 1.6µM*; KDM4E inh: 3.5µM*; HPGD block: 14µM*; ALDH1A1 block: inconclusive; Tau fluor cs: 1µM*[quencher]

How did COc1cc(C(=O)NCCc2sc(-c3cccc(F)c3)nc2C)cc(OC)c1OC do in these assays?
Tau FP inhib: -12%; Tau fibril ThT: -12%; Tau fluor cs: -17%

How did O=C(N/C(=C\c1ccc([N+](=O)[O-])cc1)C(=O)N1CCCCC1)c1ccccc1Br do in these assays?
Tau FP inhib: 2%; Tau fibril ThT: 1%; KDM4E inh: -1%; HPGD block: -1%; ALDH1A1 block: -4%; Tau fluor cs: -5%

What do the screens show for `Cn1nc(C(F)(F)F)c2cc(C(=O)Nc3ccc(Cl)cc3)sc21`?
Tau FP inhib: inconclusive; Tau fibril ThT: 1%; KDM4E inh: -2%; HPGD block: -14%; ALDH1A1 block: 12%; Tau fluor cs: inconclusive

Results for CCN(CC)C(=O)c1sc2c(c1C)c(=O)n(CCc1ccccc1)c(=O)n2Cc1cccc(Cl)c1 ?
Tau FP inhib: -5%; Tau fibril ThT: -9%; Tau fluor cs: -7%

How did CCOC(=O)N/N=C/c1ccc(N(CC)CC)cc1O do in these assays?
Tau FP inhib: 7%; Tau fibril ThT: inconclusive; KDM4E inh: 28µM*; HPGD block: -14%; ALDH1A1 block: 1%; Tau fluor cs: inconclusive

Results for COc1ccccc1OCCC(=O)OCC(=O)Nc1cc(S(=O)(=O)N(C)C)ccc1Cl ?
Tau FP inhib: 4%; Tau fibril ThT: -16%; KDM4E inh: -16%; ALDH1A1 block: 3.2µM*; Tau fluor cs: -12%

What do the screens show for `COc1ccc(NC(=O)Cn2c(=O)oc3cc(S(=O)(=O)NCc4ccccc4)ccc32)c(OC)c1`?
Tau FP inhib: -7%; Tau fibril ThT: -6%; Tau fluor cs: -16%

How did CC(C)c1nnc(SCC(=O)NCCC2=CCCCC2)n1N do in these assays?
Tau FP inhib: -16%; Tau fibril ThT: -19%; KDM4E inh: 1%; HPGD block: 16µM*; ALDH1A1 block: 20µM*; Tau fluor cs: -7%

Results for Cc1ccc(-c2nc(-c3cccs3)c(-c3cccs3)[nH]2)cc1 ?
Tau FP inhib: 7%; Tau fibril ThT: -10%; Tau fluor cs: inconclusive

Results for Cc1nn(CCC(=O)NNC(=S)Nc2ccc(Cl)cc2)c(C)c1[N+](=O)[O-] ?
Tau FP inhib: -4%; Tau fibril ThT: -10%; KDM4E inh: 1%; HPGD block: -20%; ALDH1A1 block: 22µM*; Tau fluor cs: -10%

How did Nc1ccc(-c2nc3ccc(-c4nc5ccccc5o4)cc3[nH]2)cc1 do in these assays?
Tau FP inhib: 2%; Tau fibril ThT: 8.9µM*; KDM4E inh: inconclusive; HPGD block: inconclusive; ALDH1A1 block: inconclusive; Tau fluor cs: 16µM*[quencher]

Results for Clc1cccc(-c2nc3ccccn3c2Nc2ccc3c(c2)OCCO3)c1 ?
Tau FP inhib: inconclusive; Tau fibril ThT: inconclusive; Tau fluor cs: 7.9µM*[quencher]

Results for NC(=O)c1ccc(NC(=O)COC(=O)c2ccc3c(c2)OCCO3)cc1 ?
Tau FP inhib: inconclusive; Tau fibril ThT: -13%; KDM4E inh: -17%; Tau fluor cs: -18%
